From PubChem BioAssay (NCATS)
Activity calls are given as the source filed them. Calls come from the whole dose curve.

Tests used:
Assay in all cases: Confirmatory Screen for Target Class Profiling of Small Molecule Inhibitors of Methyltransferases (AID 1745852); for activity change, negative = inhibition: % is set by controls: 0 for no effect and ±100 for the full control effect
[1] = target: Catechol O-methyltransferase (Homo sapiens) (UniProt P21964); settings: MTase-Glo luminescence, SAH detection, recombinant enzyme; measured here: COMT max response; stronger effect = lower value
[2] = target: Guanidinoacetate N-methyltransferase (Homo sapiens) (UniProt Q14353); settings: activity change, negative = inhibition: at 57.3 µM (top of the series) unless noted
[3] = target: Nicotinamide N-methyltransferase (Homo sapiens) (UniProt P40261); settings: MTase-Glo luminescence, SAH detection, recombinant enzyme; measured here: NNMT max response; stronger effect = lower value
[4] = target: Phenylethanolamine N-methyltransferase (Homo sapiens) (UniProt P11086); settings: MTase-Glo luminescence, SAH detection, recombinant enzyme; measured here: PNMT max response; stronger effect = lower value
Potency is the fitted concentration of half-maximal effect.

Chain of Phenylethanolamine N-methyltransferase (Homo sapiens) (P11086 whole entry, looked up): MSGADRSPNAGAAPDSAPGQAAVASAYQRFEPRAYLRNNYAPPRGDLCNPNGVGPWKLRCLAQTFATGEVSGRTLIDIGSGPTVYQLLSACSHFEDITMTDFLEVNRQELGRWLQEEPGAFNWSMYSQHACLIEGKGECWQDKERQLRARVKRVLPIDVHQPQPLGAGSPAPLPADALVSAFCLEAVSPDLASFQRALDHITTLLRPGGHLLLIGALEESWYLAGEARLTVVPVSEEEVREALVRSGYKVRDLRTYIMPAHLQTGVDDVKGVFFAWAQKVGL
Chain of Catechol O-methyltransferase (Homo sapiens) (P21964 whole entry, looked up): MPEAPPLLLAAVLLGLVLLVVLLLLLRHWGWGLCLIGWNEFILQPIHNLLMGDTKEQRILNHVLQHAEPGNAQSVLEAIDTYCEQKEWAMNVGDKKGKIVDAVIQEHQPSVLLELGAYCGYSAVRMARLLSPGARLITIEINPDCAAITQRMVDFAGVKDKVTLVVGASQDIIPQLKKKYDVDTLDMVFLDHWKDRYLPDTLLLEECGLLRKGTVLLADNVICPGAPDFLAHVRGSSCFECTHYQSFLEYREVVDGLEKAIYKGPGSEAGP
Chain of Nicotinamide N-methyltransferase (Homo sapiens) (P40261 whole entry, looked up): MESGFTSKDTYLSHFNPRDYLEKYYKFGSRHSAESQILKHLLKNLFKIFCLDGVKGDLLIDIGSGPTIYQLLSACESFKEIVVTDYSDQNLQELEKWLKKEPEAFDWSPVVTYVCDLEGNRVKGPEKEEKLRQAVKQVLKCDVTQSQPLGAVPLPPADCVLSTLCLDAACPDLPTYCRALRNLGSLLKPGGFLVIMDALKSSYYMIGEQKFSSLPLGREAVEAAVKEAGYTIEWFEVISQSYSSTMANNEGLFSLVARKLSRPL

SMILES	activity [1] [%]	Potency [2]	activity [3] [%]	activity [4] [%]	activity change, negative = inhibition [2]
COc1ccc(CCNC(=O)c2ccc3c(=O)[nH]c4c(C(=O)NC5CCCC5)sc(=S)n4c3c2)cc1OC	-35.3	24.1 µM (active)	-49.2	-23	
COc1cc2c(cc1O)NC(=O)CC2c1cn[nH]c1-c1cc(C)ccc1C (centres undefined)	-13.7		-6.25	-21.7	2.11%
Cc1cc(F)ccc1NS(=O)(=O)c1ccc2[nH]c3c(c2c1)CCCC3	0		-33.2	0	0.252%
O=C(Cn1c(=O)oc2cc(S(=O)(=O)N3CCCC3)ccc21)Nc1cccc(Cl)c1	-1.16		4.81	-49.8	0%
CCN(CC)CCCNC(=O)CCc1nnc2n(CCc3ccccc3)c(=O)c3ccccc3n12	-3.69		-11.7	2.52	-1.16%
CCCC1c2cccn2CCN1C(=O)Nc1cccc(Cl)c1C (centres undefined)	-7.65		-16	-8.29	-4.33%
CCOC(=O)c1cccc(Nc2cc(C)nc3ccc(C)cc23)c1	-4.58		-21.8	-4.31	0%
COc1ccc(CCNC(=O)c2ccc3c(=O)nc4c(-c5ccccc5)n[nH]n4c3c2)cc1OC	-11.8	0.0961 µM (active)	-10.5	-12.5	
COc1cccc(CN2CCCC3(CCN(c4cc(C)nc(N)n4)C3)C2)c1OC (centres undefined)	-4.01		-4.87	-3.6	-7.75%
COc1ccc(-c2cc3c(cn2)CN(CCc2ccccc2)CCN3)cc1OC	-0.529		-18.9	-48.8	3.81% [at 85.7 µM]
COc1cc(F)ccc1-c1cc(-c2ccc(=O)[nH]c2)c2cncn2c1	-95.1		-11	-5.79	-5.99% [at 85.7 µM]
Cc1nc2c3ccccc3n3c(CCCC(=O)NCCCN(C)Cc4ccccc4)nnc3n2n1	-2.29		-3.81	-3.01	0%
CCOC(=O)c1cc2n(n1)CC(C)(C(=O)NCCC(C)C)N(c1ccccc1C)C2=O (centres undefined)	2.78	inactive	3.85	1.34	
COc1ccc(-c2nc3ccncc3[nH]2)cc1	-92.6	12.4 µM (active)	-106	-86.1	
OC1(Cn2ccnc2)CCN(Cc2ccccc2Cn2cccn2)CC1	3.04		4.14	5.79	3.7%
Cc1noc(C)c1[S+](=O)([O-])N1CCn2c(nn(-c3ccc(C(F)(F)F)cc3)c2=O)C1	-1.02		-3.73	-10.3	-1.81%

SMILES	activity [1] [%]	Potency [2]	activity [3] [%]	activity [4] [%]	activity change, negative = inhibition [2]
CCCc1sc(NC(=O)C[C@H]2NC(=O)c3ccccc3NC2=O)nc1C(=O)OC	4.16		-4.71	3.73	2.83%
CN(C)CC1(O)CCC2(CCN(C(=O)c3cccn3C)CC2)CC1	7.38		3.1	9.04	3.21%
O=C(CCc1nnc2n(Cc3ccccc3Cl)c(=O)c3ccccc3n12)NCCc1c[nH]c2ccccc12	4.12		-2.9	-5.42	0%
CC(C)Cn1c(=O)c2ccccc2n2c(CCC(=O)Nc3ccc(F)c(F)c3)nnc12	-1.85		-38.2	-5.35	1.46%
O=C(c1ccc(C(F)(F)F)cc1)N1CCCC(C(=O)N2CCC(c3nc4ccncc4[nH]3)CC2)C1 (centres undefined)	9.15		-28.9	9.23	6.72%
CC1CCCCC1NC(=O)C1(C)Cn2c(cc3sccc32)C(=O)N1Cc1ccc(Cl)cc1 (centres undefined)	-7.44		-8.12	-8.77	-6.06%
Cn1c(C(=O)NCCN2CCCCC2)cc2c1CCN(Cc1cccc(F)c1)C2	7.65		7.53	7.04	15.7%
O=C(CCc1nnc2n(Cc3ccc(Cl)cc3)c(=O)c3ccccc3n12)N1CCC(N2CCCCC2)CC1	-4.51		-21.6	0.847	-0.992%
O=C(NCc1cccc(Cl)c1)c1cnc2c(c1)N(C(=O)Cc1ccc(O)cc1)CCC2	-2.5		-5.79	-1	-3.31% [at 85.7 µM]
CC1(C(=O)NC2CCCCCC2)Cn2c(c(-n3cccc3)c3ccccc32)C(=O)N1CC1CCCO1 (centres undefined)	4.7		-46.9	0	0.126%
CCc1cccc(NC(=O)Cn2c(=O)oc3cc(S(=O)(=O)N4CC(C)CC(C)C4)ccc32)c1 (centres undefined)	3.4		-6.52	-59.2	0%
CC(C)c1nccn1CCCNC(=O)c1ccc(N2CCCC(CO)C2)nc1 (centres undefined)	2.58		6.68	5.49	1.26%
COc1ccc(CN2CCCC(COc3ccccc3C(=O)NC3CC3)C2)c(OC)c1 (centres undefined)	4.91		1.02	1.19	4.18%
COc1ccc(-c2[nH]ncc2CN2CC[C@H]3CC[C@@H](C2)N3)cc1	11.4		10.4	7.25	7.93%
O=C(NCc1ccccc1)c1ccc2c(=O)nc3c(-c4ccccc4F)n[nH]n3c2c1	-13.3	0.121 µM (active)	-8.4	-13.5	
